In ChEMBL document CHEMBL1157539, “Thousands of chemical starting points for antimalarial lead identification” (Nature, 2010):

These compounds were tested on Plasmodium falciparum (assay: GSK_TCMDC: Inhibition of Plasmodium falciparum 3D7 in whole red blood cells, using parasite LDH activity as an index of growth. Test compounds present at 2uM).
Format: functional

Row | SMILES | Inhibition [%]
1 | CCCc1c(C(=O)Nc2ccc3c(c2)CCN(C2CCC2)CC3)cnn1-c1ccc(Cl)cc1.O=C(O)C(F)(F)F | 92
2 | Cc1ccc(Sc2ccc(NC(=O)CN3CCN(C(=O)c4ccco4)CC3)cc2)cc1C | 92
3 | O=C(CSc1nc(-c2ccccc2Cl)ns1)Nc1ccc2c(c1)OCO2 | 93
4 | FC(F)(F)c1ccc2[nH]c(-c3cccc(-c4cccc(CNCc5cnn(-c6ccccc6)n5)c4)c3)nc2c1.O=C(O)C(F)(F)F | 100
5 | O=C(Nc1ccnc(N2CC3CC2CN3Cc2cccc(O)c2)c1)c1ccc(F)cc1.O=C(O)C(F)(F)F (centres undefined) | 92
6 | CN1CCC(C(=O)Nc2cccc(-c3ccc(-c4nc5cc(C(F)(F)F)ccc5[nH]4)s3)c2)CC1 | 100
7 | COc1ccc2ncc(F)c([C@H](O)CN3CCC(NCc4ccc5c(c4)OCCO5)CC3)c2c1.Cl | 100
8 | COc1ccc(C(C)Nc2nc(N)c3cc(OC)c(OC)cc3n2)cc1.Cl (centres undefined) | 100
9 | Cc1ccc(C)c(NC(=O)Nc2ccc(C)c(-c3ccc(C(=O)Nc4ccncc4)cc3)c2)c1 | 98
10 | Cc1ccc(C(=O)Nc2cccc(CN3CCCN(Cc4ccc(O)cc4)CC3)c2)cc1.O=C(O)C(F)(F)F | 88
11 | NC(=O)c1ccc(C(=O)Nc2cccc(-c3csc(-c4nc5ccccc5[nH]4)c3)c2)cc1 | 100
12 | O=C(Nc1ccc(OC2CCN(Cc3ccsc3)C2)c(Cl)c1)c1ccsc1.O=C(O)C(F)(F)F (centres undefined) | 85
13 | COc1cccc(CN2CCCN(Cc3cccc(NC(=O)c4ccc(Cl)c(Cl)c4)c3)CC2)c1.O=C(O)C(F)(F)F | 89
14 | CCN(CC)CCCNc1c2ccccc2nc2ccccc12.Cl | 100
15 | Cc1ccc(Cn2ncc(NC3CCNCC3)c(Cl)c2=O)cc1NC(=O)Nc1ccc(-c2ccccc2)cc1.O=C(O)C(F)(F)F | 99
16 | CC(C)NCc1ccc(-c2ccc(NC(=O)c3cccc(C#N)c3)cc2)cc1.O=C(O)C(F)(F)F | 99
17 | Cc1ccccc1N1CCN(c2ccc(C(=O)Nc3ccccc3)cn2)CC1.O=C(O)C(F)(F)F | 95
18 | Cc1cc(C2CCN(CCCCNC(=O)c3ccc(NC(=O)c4ccc(Cl)cc4)cc3)CC2)c(C)cc1OCc1nccn1C.Cl | 100
19 | N#Cc1cccc(CN(Cc2ccc(Cl)c(Cl)c2)S(=O)(=O)c2cccc([N+](=O)[O-])c2)c1 | 100
20 | CCN(CCCN1CCCCC1)c1cc(C)nc(Nc2cc(Cl)cc(Cl)c2)n1.O=C(O)C(F)(F)F | 100

Row | SMILES | Inhibition [%]
21 | Cc1noc(C)c1-c1cccc(CNCc2cccc(-c3cccc(-c4nc5cccc(C)c5[nH]4)c3)c2)c1.O=C(O)C(F)(F)F | 100
22 | CN(c1ccc2c(c1)nc(NCc1ccc(F)cc1)n2C)c1ccnc(Nc2ccc(CS(C)(=O)=O)cc2)n1.Cl | 97
23 | CNC(=O)/C=C/c1cc(NC(=O)Nc2ccnc3c(Br)cccc23)ccc1OC | 95
24 | Cc1cccc2nc(-c3ccc(-c4ccc(NC(=O)Nc5cccc(C#N)c5)cc4)cc3)[nH]c12 | 100
25 | COc1ccc(CNC2CCN(C)CC2)cc1-c1ccc(S(=O)(=O)NC2CCC2)c(F)c1.O=C(O)C(F)(F)F | 100
26 | COc1cc(NC(=O)N2CCc3cc(OC)c(OCCN4CCCCC4)cc32)cc(C(F)(F)F)c1.O=C(O)C(=O)O | 93
27 | COc1ccc(CCN(C)CCOc2ccc(NC(=O)c3cc(SC)cc4c(=O)c5ccccc5[nH]c34)cc2)cc1OC | 87
28 | Br.CCCCCCCNCCNc1cc(C)nc2ccccc12 | 100
29 | COc1cc2nc(NCCc3ccccc3)nc(NCc3cc(C)no3)c2cc1OC | 99
30 | Cc1cccc2nc(-c3ccc(-c4cccc(NC(=O)CCc5c[nH]cn5)c4)s3)[nH]c12 | 94
31 | CN(C)c1cccc(-c2cnc3ccc(NCc4cccc(Cl)c4)nn23)c1 | 99
32 | Cc1nc(O)c2c(ccc3ccc(CNc4ccc(C(=O)N[C@@H](CCC(=O)O)C(=O)O)c(F)c4)cc32)n1 | 96
33 | CS(=O)(=O)c1ccc(-n2nc(C(F)(F)F)cc2-c2ccc(C=NOCC(=O)O)o2)cc1 | 87
34 | O=C(Nc1ccc(Cl)cc1Cl)NC1CCN(CCCCCNC(=O)C2CC2c2ccc(Cl)c(Cl)c2)CC1 (centres undefined) | 100
35 | COc1ccc(CN(C)CCCSc2ccc(NC(=O)c3cccc4c(=O)cc(-c5ccccc5)[nH]c34)cc2)cc1OC | 93
36 | Cc1cc(N)c2cc(NC(=O)/C=C/c3ccccc3)ccc2n1 | 100
37 | CCNc1cc(C(=O)N[C@@H](Cc2ccccc2)[C@H](O)CN[C@H]2CCc3ccccc32)cc(N2CCCC2=O)c1 | 98
38 | Cc1cccc2nc(-c3ccc(-c4cccc(CNCCCN5CCCC5=O)c4)cc3)[nH]c12.O=C(O)C(F)(F)F | 96
39 | C=CCOc1ccc(-c2c(C)[nH]c(C)c(Br)c2=O)cc1 | 98
